From PubChem BioAssay (NCATS)
Records with an inconclusive call do not appear. Calls of active or inactive are those of the source. Unless noted, calls come from the whole dose curve; as a rule, active = well fitted curve in the direction sought with a large enough effect; inconclusive = small, poorly fitted or top-dose-only effect, or another doubt; inactive = no such curve, though single readings can be large; an effect the other way counts as inactive or inconclusive.

How the values were obtained:
[1] = P-glycoprotein substrates identified in KB-8-5-11 adenocarcinoma cell line, qHTS therapeutic library screen (AID 1346987); note: nearly all actives have a fitted effect of over 65% in size; note: potency is the fitted concentration of half-maximal effect
Method in brief: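 KB-8-5-11: colchicine-selected sub-line of KB-3-1 over-expressing P-gp; assay medium lacked colchicine. 72 h drug exposure at 37 degree C, CellTiter-Glo.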

KB-3-1 = assay: Cytotoxic Profiling of Annotated Libraries Using Quantitative High-Throughput Screening (AID 1296008); conditions: Five cell lines viability, CellTiter-Glo ATP luminescence, 48-72 h; max response: stronger effect = lower value; note: nearly all actives have a fitted effect of over 60% in size; note: potency is the fitted concentration of half-maximal effect
Method in brief: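 Cells exposed to compounds for 48 or 72 hr at 37 degrees Celsius. Viability read as ATP-coupled luminescence with CellTiter-Glo after 10 min at room temperature.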

CAOV3 = assay: Primary qHTS to identify gynecologic anti-cancer compounds using libraries of approved drugs and bioactive compounds (AID 1345084); conditions: Gynecologic cancer cell panel viability, ATPlite luminescence, 48 h; series mostly up to 57.5 µM; note: nearly all actives have a fitted effect of over 55% in size; note: potency is the fitted concentration of half-maximal effect; for activity change, negative = cytotoxicity: % is set by controls: 0 for no effect and ±100 for the full control effect
Method in brief: (§1)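 Measured: luminescence after ATPlite addition (15 min, RT). Exposure: 48 h, 37 C, 5% CO2.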

HeLa = assay: as above; conditions: Gynecologic cancer cell panel viability, ATPlite luminescence, 48 h; series mostly up to 57.5 µM
Method in brief: as §1

JEG-3 = assay: as above; conditions: Gynecologic cancer cell panel viability, ATPlite luminescence, 48 h; series mostly up to 57.5 µM
Method in brief: as §1

[2] = biological target: Calcium and integrin-binding protein 1 (Homo sapiens) (UniProt Q99828); assay: Primary qHTS for Identification of Calcium Integrin Binding Protein 1 (CIB1) Competitor (AID 1508620);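 note: GST tagged CIB1 binding a fluorescein labelled alphaIIb integrin peptide tracer; top concentration of the series differs between compounds; % is set by controls: 0 for no effect and ±100 for the full control effect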
Method in brief: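 Fluorescence polarization competition: GST-tagged CIB1 (1 uM final) preincubated with compound 15 min at room temperature, then FITC-labelled alphaIIb peptide (100 nM final) added. After 15 min at room temperature, polarization read at Ex 480/Em 540.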

[3] = biological target: Catechol O-methyltransferase (Homo sapiens) (UniProt P21964); assay: Confirmatory Screen for Target Class Profiling of Small Molecule Inhibitors of Methyltransferases (AID 1745852); conditions: MTase-Glo luminescence, SAH detection, recombinant enzyme; measured here: COMT max response; stronger effect = lower value; for activity change, negative = inhibition: % is set by controls: 0 for no effect and ±100 for the full control effect
[4] = biological target: Guanidinoacetate N-methyltransferase (Homo sapiens) (UniProt Q14353); assay: as above; conditions: activity change, negative = inhibition: at 57.3 µM (top of the series) unless noted
[5] = biological target: Nicotinamide N-methyltransferase (Homo sapiens) (UniProt P40261); assay: as above; conditions: MTase-Glo luminescence, SAH detection, recombinant enzyme; measured here: NNMT max response; stronger effect = lower value
[6] = Primary redox qHTS assay for identification of artifact compounds. (AID 1845223);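 note: 0% = DMSO and 100% = reference compound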
Method in brief: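 Amplex Red (25 uM) and HRP (250 mU/mL) in HBSS, with compounds for 15 min, then 250 uM DTT for 30 min, room temperature, dark. Fluorescence 525/598 nm read; normalized to DMSO and 10 uM DA3003; Hill fit.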

SKOV3 = assay: Primary qHTS to identify gynecologic anti-cancer compounds using libraries of approved drugs and bioactive compounds (AID 1345084); conditions: Gynecologic cancer cell panel viability, ATPlite luminescence, 48 h; series mostly up to 57.5 µM; note: nearly all actives have a fitted effect of over 55% in size; note: potency is the fitted concentration of half-maximal effect; for activity change, negative = cytotoxicity: % is set by controls: 0 for no effect and ±100 for the full control effect
Method in brief: as §1

[7] = P-glycoprotein substrates identified in KB-3-1 adenocarcinoma cell line, qHTS therapeutic library screen (AID 1346986); note: nearly all actives have a fitted effect of over 60% in size
Method in brief: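 Compounds were tested in dose-response against KB-3-1 and KB-8-5-11 cells at 37 degree C for 72 h, and viability was measured by luminescence. AC50 values came from curve fitting with class-based activity calls.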

[8] = test system: Zika virus NS2B-NS3 protease (unlinked complex); assay: Primary screen GU Rhodamine qHTS for Zika virus inhibitors: Unlinked NS2B-NS3 protease assay (AID 1347159); note: % is set by controls: 0 for no effect and ±100 for the full control effect; nearly all actives have a fitted effect of over 60% in size
Method in brief: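 Noncovalent NS2B hydrophilic domain/NS3 protease complex (25 nM final) in 10 mM Tris-HCl pH 8.0, 0.01% Tween 20, preincubated 15 min with compounds (up to 114 microM), then 1.5 microM Rhodamine110 substrate. Fluorescence change over 15 min fitted to 4-parameter Hill.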

[9] = biological target: Cytochrome P450 2D6 (Homo sapiens) (UniProt P10635); assay: Cytochrome P450 family 2 subfamily D member 6 (CYP2D6) small molecule antagonists: luciferase biochemical (cell-free) qHTS assay (AID 1645840; active = well fitted curve in the direction sought with a large enough effect in the repeat runs; an effect the other way counts as inactive or inconclusive; note: % is set by controls: 0 for no effect and ±100 for the full control effect; nearly all actives have a fitted effect of over 55% in size)
Method in brief: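 P450-Glo luminescent screen: recombinant CYP2D6 enzyme–proluciferin substrate mix preincubated with compound 10 min at room temperature, then NADPH regeneration added for 1 h at room temperature. Detection reagent added for 20 min; luciferin light read as relative luminescence units.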

[10] = Cytotoxicity counterscreen for inhibitors of SARS-CoV-2 cell entry (AID 1645845; calls by dose curve; note: % is set by controls: 0 for no effect and ±100 for the full control effect; nearly all actives have a fitted effect of over 50% in size)
Method in brief: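 HEK293-ACE2 cells (Expi293F stably expressing human ACE2) seeded overnight, then compound for 1 h plus 48 h at 37C. Viability as ATP content by luminescence; normalized to wells with cells and media-only wells.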

[11] = Primary qHTS to identify inhibitors of SARS-CoV-2 cell entry (AID 1645846; calls by dose curve; note: nearly all actives have a fitted effect of over 45% in size); conditions: activity change, negative = inhibition: at 57.1 µM (top of the series) unless noted
Method in brief: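 HEK293 cells stably expressing human ACE2, pre-treated 1 h with compound, then infected with MLV particles pseudotyped with Wuhan-Hu-1 spike (C-terminal 19-aa truncation). Luciferase luminescence after 48 h at 37 °C, normalised to spike PP and bald PP.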

Cytochrome P450 2D6 (Homo sapiens), sequence (P10635 whole entry, looked up): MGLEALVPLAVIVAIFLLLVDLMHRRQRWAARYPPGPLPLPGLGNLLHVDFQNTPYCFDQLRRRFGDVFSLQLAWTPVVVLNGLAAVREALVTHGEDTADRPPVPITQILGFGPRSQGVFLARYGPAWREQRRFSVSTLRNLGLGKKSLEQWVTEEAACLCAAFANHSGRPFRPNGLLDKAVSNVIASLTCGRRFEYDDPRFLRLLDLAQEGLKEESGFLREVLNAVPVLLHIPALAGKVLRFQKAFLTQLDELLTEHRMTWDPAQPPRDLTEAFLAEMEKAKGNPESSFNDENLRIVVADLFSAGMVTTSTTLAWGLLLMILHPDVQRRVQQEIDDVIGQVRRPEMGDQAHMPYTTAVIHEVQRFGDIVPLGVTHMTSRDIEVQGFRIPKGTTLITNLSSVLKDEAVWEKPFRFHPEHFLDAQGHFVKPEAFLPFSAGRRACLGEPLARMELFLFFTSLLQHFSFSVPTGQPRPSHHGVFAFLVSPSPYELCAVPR
Calcium and integrin-binding protein 1 (Homo sapiens), sequence (Q99828 whole entry, looked up): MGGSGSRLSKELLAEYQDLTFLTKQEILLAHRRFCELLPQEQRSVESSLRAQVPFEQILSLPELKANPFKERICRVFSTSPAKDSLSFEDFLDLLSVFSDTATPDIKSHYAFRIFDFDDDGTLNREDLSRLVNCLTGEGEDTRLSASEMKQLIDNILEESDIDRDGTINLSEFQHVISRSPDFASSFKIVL
Nicotinamide N-methyltransferase (Homo sapiens), sequence (P40261 whole entry, looked up): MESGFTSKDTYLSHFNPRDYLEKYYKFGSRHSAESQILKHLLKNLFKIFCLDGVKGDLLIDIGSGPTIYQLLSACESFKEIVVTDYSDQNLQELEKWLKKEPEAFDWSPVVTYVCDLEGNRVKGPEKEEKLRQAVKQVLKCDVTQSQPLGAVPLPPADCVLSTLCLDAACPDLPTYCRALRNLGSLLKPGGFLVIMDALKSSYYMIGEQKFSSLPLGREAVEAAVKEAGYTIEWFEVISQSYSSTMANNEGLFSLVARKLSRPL
Catechol O-methyltransferase (Homo sapiens), sequence (P21964 whole entry, looked up): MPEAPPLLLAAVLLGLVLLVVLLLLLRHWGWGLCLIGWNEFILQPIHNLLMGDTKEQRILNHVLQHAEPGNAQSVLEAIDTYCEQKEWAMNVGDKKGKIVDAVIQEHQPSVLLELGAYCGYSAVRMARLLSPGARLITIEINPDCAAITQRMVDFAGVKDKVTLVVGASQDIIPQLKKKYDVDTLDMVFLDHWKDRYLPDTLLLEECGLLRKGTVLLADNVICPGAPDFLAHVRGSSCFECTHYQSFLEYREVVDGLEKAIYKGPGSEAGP

CC[C@@H]1C[C@H]2CC[C@H](O2)[C@H](C)C(=O)O[C@@H](C)C[C@@H]2CC[C@@H](O2)[C@@H](C)C(=O)O[C@H](CC)C[C@H]2CC[C@H](O2)[C@H](C)C(=O)O[C@@H](C)C[C@@H]2CC[C@@H](O2)[C@@H](C)C(=O)O1
active: Potency [1] 1.93 µM | Potency (KB-3-1) 0.0385 µM | Potency (CAOV3) 0.398 µM | Potency (HeLa) 0.794 µM
inactive: Potency (JEG-3)

C[C@H]1O[C@@H](O[C@H]2CC[C@]3(CO)C4CC[C@]5(C)[C@@H](C6=CC(=O)OC6)CC[C@]5(O)[C@@H]4CC[C@H]3C2)[C@H](O)[C@H](O)[C@@H]1O[C@@H]1O[C@H](CO)[C@@H](O)[C@H](O)[C@H]1O (stereo not given in full)
-7.07%: activity [5]
active: Potency [1] 0.862 µM | Potency (KB-3-1) 1.93 µM | Potency (HeLa) 3.16 µM | Potency (SKOV3) 2.82 µM
-90%: activity [3]
-0.722% [at 19.1 µM]: activity change, negative = inhibition [4]
inactive: Potency [2] | Potency [6]

COc1ccc2c3c([nH]c2c1)C(C=C(C)C)N1C(=O)C2CCCN2C(=O)C1C3 (stereo not given)
inactive: Potency [7] | Potency [1] | Potency [8] | Potency [6] | outcome (KB-3-1) | Potency (CAOV3) | Potency (HeLa) | Potency (JEG-3)

COC1CC(O[C@H]2CC[C@]3(C)C4CC[C@]5(C)[C@@H](C6=CC(=O)OC6)[C@@H](OC(C)=O)C[C@]5(O)C4CC[C@@H]3C2)OC(C)C1O[C@@H]1O[C@H](CO)[C@@H](O)[C@H](O)[C@H]1O (stereo not given in full)
active: Potency [1] 0.544 µM | Potency (KB-3-1) 0.862 µM | Potency (CAOV3) 1.12 µM | Potency (SKOV3) 0.891 µM

Cc1c(Cl)c(OCC(=O)N2CCN(C)CC2)nc2sc(C(=O)NC3CC3)c(N)c12
inactive: Potency [7] | Potency [1] | Potency [8] | Potency [9] | Potency [6] | outcome (KB-3-1) | Potency (CAOV3) | Potency (JEG-3) | Potency (SKOV3)

CC[C@H](C)[C@H](NC(=O)[C@H]1CCCCN1C)C(=O)N(COC(=O)CC(C)C)[C@H](C[C@@H](OC(C)=O)c1nc(C(=O)N[C@@H](Cc2ccc(O)cc2)C[C@H](C)C(=O)O)cs1)C(C)C
active: Potency [1] 0.0019 µM | Potency (KB-3-1) 0.0008 µM
inactive: activity change, negative = inhibition [8] 9.2% [at 2.28 µM] | activity change, negative = inhibition [2] 1.44% [at 2.24 µM] | redox activity (% of DA3003) [6] -0.209% [at 1.02 µM] | activity change, negative = cytotoxicity (CAOV3) -2.04% [at 1.28 µM]

COC1CC(O[C@H]2CC[C@]3(C)C4CC[C@]5(C)[C@@H](C6=CC(=O)OC6)[C@@H](OC(C)=O)C[C@]5(O)C4CC[C@@H]3C2)OC(C)C1O (stereo not given in full)
inactive: Potency [8] | Potency [2]
active: Potency [1] 0.563 µM | Potency (KB-3-1) 0.563 µM | Potency (CAOV3) 1.26 µM | Potency (HeLa) 0.891 µM | Potency (SKOV3) 0.794 µM

CC[C@H]1C[C@@H]2CC[C@@H](O2)[C@@H](C)C(=O)O[C@H](CC)C[C@H]2CC[C@H](O2)[C@H](C)C(=O)O[C@@H](C)C[C@@H]2CC[C@@H](O2)[C@@H](C)C(=O)O[C@H](CC)C[C@H]2CC[C@H](O2)[C@H](C)C(=O)O1
active: Potency [1] 0.968 µM | Potency (KB-3-1) 0.0153 µM | Potency (CAOV3) 0.398 µM | Potency (HeLa) 0.562 µM | Potency (SKOV3) 0.251 µM
inactive: Potency [8] | Potency [2] | Potency [6] | Potency (JEG-3)

CO[C@@H]1C[C@H](O[C@H]2CC[C@@]3(C)C(CCC4C3CC[C@]3(C)[C@@H](C5=CC(=O)OC5)[C@@H](OC(C)=O)CC43O)C2)O[C@H](C)[C@@H]1O[C@H]1O[C@H](CO[C@@H]2O[C@H](CO)[C@@H](O)[C@H](O)[C@H]2O)[C@@H](O)[C@H](O)[C@H]1O (stereo not given in full)
active: Potency [1] 0.873 µM | Potency (KB-3-1) 0.979 µM | Potency (CAOV3) 2.24 µM | Potency (HeLa) 1.58 µM | Potency (SKOV3) 2 µM
inactive: Potency [2] | redox activity (% of DA3003) [6] 15.6% [at 11.5 µM]

CC(=O)N1N=C(c2ccc(N)cc2)c2cc3c(cc2C[C@H]1C)OCO3
inactive: Potency [1] | Potency [2] | Potency [9] | Potency [10] | Potency [6] | max response (KB-3-1) 6.29% | Potency (CAOV3) | Potency (JEG-3) | Potency (SKOV3)
-4.19%: activity change, negative = inhibition [11]

C[C@H]1O[C@@H](n2cnc3c(N)ncnc32)C[C@@H]1O
inactive: Potency [7] | Potency [1] | Potency [8] | Potency [2] | Potency [6] | outcome (KB-3-1) | Potency (JEG-3) | Potency (SKOV3)

CC(C)(C)[C@]1(O)C[C@@H]2OC(=O)C[C@@]23C(=O)O[C@@H]2OC(=O)[C@@H](O)[C@]213
inactive: Potency [1] | Potency [8] | Potency [2] | Potency [6] | max response (KB-3-1) -3.84% | Potency (HeLa) | Potency (JEG-3) | Potency (SKOV3)

CC(=O)OC[C@]12C[C@H](O)C(C)=C[C@H]1O[C@@H]1[C@H](O)[C@@H](OC(C)=O)[C@@]2(C)[C@]12CO2
active: Potency [1] 0.0143 µM | Potency (KB-3-1) 0.0321 µM | Potency (JEG-3) 0.224 µM
inactive: Potency [8] | Potency [2] | Potency [6]

OCc1nnc2n1-c1ccc(Cl)cc1C(c1ccccc1Cl)=NC2
inactive: Potency [1] | Potency [8] | Potency [2] | Potency [6] | max response (KB-3-1) 8.98% | Potency (CAOV3) | Potency (HeLa) | Potency (JEG-3) | Potency (SKOV3)

CO[C@H]1[C@@H](O)[C@@H](C)O[C@@H](O[C@@H]2C=C3C(OC(C)=O)CC4(O)C(CC[C@]5(C)[C@@H](C6=CC(=O)OC6)CC[C@]45O)[C@@]3(C)CC2)[C@@H]1O (stereo not given in full)
active: Potency [1] 0.193 µM | Potency (KB-3-1) 0.385 µM | Potency (CAOV3) 0.501 µM | Potency (HeLa) 0.501 µM | Potency (SKOV3) 0.282 µM
inactive: Potency [8] | Potency [2] | Potency [6]

CC(=O)O[C@@H]1[C@@H](O)[C@H]2O[C@@H]3C=C(C)[C@@H](O)C[C@]3(CO)[C@]1(C)[C@]21CO1
active: Potency (KB-3-1) 0.805 µM | Potency (HeLa) 2.51 µM | Potency (SKOV3) 1.26 µM
inactive: Potency [8] | Potency [2] | Potency [6]

CO[C@H]1[C@H](O)[C@H](O[C@H]2CC[C@]3(C=O)C4CC[C@]5(C)[C@H](C6=CC(=O)OC6)CC[C@]5(O)C4CC[C@@H]3C2)O[C@@H](C)[C@@H]1O (stereo not given in full)
inactive: Potency [8] | Potency [2]
active: Potency [1] 0.0252 µM | Potency (KB-3-1) 0.0399 µM | Potency (CAOV3) 0.1 µM | Potency (HeLa) 0.126 µM

CC1=C[C@H]2O[C@@H]3[C@H](O)[C@@H](O)[C@](C)([C@@]2(CO)C[C@@H]1O)[C@]31CO1
active: Potency [1] 2.06 µM | Potency (KB-3-1) 1.46 µM | Potency (CAOV3) 11.2 µM | Potency (HeLa) 12.6 µM
inactive: Potency [8] | Potency [2] | Potency [6]

CNc1ccc2oc(C[C@H]3O[C@@]4(CC[C@H]3C)O[C@H](C(C)C(=O)c3ccc[nH]3)[C@H](C)C[C@H]4C)nc2c1C(=O)O (stereo not given in full)
active: Potency [1] 2.06 µM | Potency (KB-3-1) 2.31 µM | Potency (CAOV3) 22.4 µM
inactive: Potency [2] | Potency [9]

CO[C@H]1C[C@H](O[C@H]2CC[C@@]3(C)C(=CCC4C3CC[C@]3(C)[C@@H](C5=CC(=O)OC5)CC[C@]43O)C2)O[C@@H](C)[C@@H]1O[C@@H]1O[C@H](CO[C@@H]2O[C@H](CO)[C@@H](O)[C@H](O)[C@H]2O)[C@@H](O)[C@H](O)[C@H]1O (stereo not given in full)
inactive: activity change, negative = cytotoxicity [1] 3.8% [at 9.29 µM] | Potency [8] | Potency [2] | redox activity (% of DA3003) [6] 8.54% [at 11.5 µM] | max response (KB-3-1) 4.69% | activity change, negative = cytotoxicity (CAOV3) 17.9% [at 11.6 µM] | activity change, negative = cytotoxicity (HeLa) 1.26% [at 11.6 µM] | activity change, negative = cytotoxicity (JEG-3) 16.2% [at 11.6 µM]
